Assay results published in the supplement of paper PMC10338343.
± gives the standard deviation.

Tests used:
[1] = tested on: MILI (PIWIL2) piRISC loaded with L1MC piRNA (26 nt); test: pre-steady-state target cleavage rate (min^-1); guide: L1MC piRNA 5'p-UAACUAAAUACUAUGCAAGCUGUAGG; higher = faster piRNA-guided slicing of the target;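 note: 1 nM active piRISC with 0.1 nM target library at 33 °C single turnover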
Method in brief: (§1)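 Cleave-'n-Seq measured uncleaved targets by sequencing after a transcribed, DNA-blocked target RNA library […] was mixed with 1 nM active affinity-purified piRISC holding one synthetic guide, with or without 500 nM GTSF1 partner protein, at 33 °C in HEPES–potassium acetate buffer for 0–8 or 0–960 min. Counts were normalised to depth and to weakly complementary targets, three trials were pooled, and k3 was capped at 0.0001 min^-1. A burst-and-steady-state fit gave the pre-steady-state cleavage rate.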

[2] = tested on: EfPiwi piRISC loaded with L1MC piRNA (26 nt); test: pre-steady-state target cleavage rate (min^-1); auxiliary factor: 500 nM Ephydatia muelleri Gtsf1; guide: L1MC piRNA 5'p-UAACUAAAUACUAUGCAAGCUGUAGG; MIWI and MILI are mouse PIWI proteins and EfPiwi is from a freshwater sponge; tags in brackets are library labels; higher = faster piRNA-guided slicing of the target
Method in brief: as §1

[3] = auxiliary factor: 500 nM mouse GTSF1
[4] = auxiliary factor: none (no GTSF1)

| Sequence | pre-steady-state target cleavage rate [1, 3] | pre-steady-state target cleavage rate [1, 4] | pre-steady-state target cleavage rate [2] |
| --- | --- | --- | --- |
| UCCUGGAUGUCCUUGCAUAGUAUUUAGUUU [g2:g19:cont:t1U] | 0.17 ± 0.022 | 0.0113 ± 0.0024 | 0.00601 ± 0.0034 |
| UCCUGGAUCAGCAUGCAUACUAUUUAGUUA | 0.0724 ± 0.0079 | 0.00491 ± 0.0019 | 0.00409 ± 0.0018 |
| UCCUGGAUCAGGCUUGCAUAGUAUUUAGUUA | 0.213 ± 0.017 | 0.0107 ± 0.0028 | 0.0132 ± 0.0034 |
| UCCUGGAACAGCUUGCAUAGUAUUCAGUUA | 0.228 ± 0.042 | 0.00292 ± 0.0026 | 0.00333 ± 0.0018 |
| UCCUCCUACAGCUUGCAAAGUUUUUAGUUA | 0.0169 ± 0.0064 | 0.00334 ± 0.0023 | 0.00281 ± 0.0022 |
| UCCUGCAACAGCUUGCAUAGUUUUUAGUUA | 0.0613 ± 0.0099 | 0.00354 ± 0.0029 | 0.00727 ± 0.0019 |
| UCCUGGUUGAGCUUGCAUAGUAUUUAGUUA | 0.179 ± 0.017 | 0.0113 ± 0.0033 | 0.0176 ± 0.0053 |
| UCCUGGUACAGCUUGCAAAGUUUUUAGUUA | 0.0248 ± 0.0088 | 0.00339 ± 0.0029 | 0.00245 ± 0.0024 |
| UCCUGGUAGCAGCUUGCAUAGUAUUUAGUUA | 0.286 ± 0.019 | 0.0162 ± 0.0048 | 0.0746 ± 0.02 |
| UCCUGGAUCAGCUUCGAUAGUAUUUAGUUA | 0.233 ± 0.018 | 0.0034 ± 0.0021 | 0.00503 ± 0.0041 |
| UCCUGCUACCAGCUUGCAUAGUAUUUAGUUA | 0.24 ± 0.019 | 0.0115 ± 0.0033 | 0.0199 ± 0.0059 |
| UCCUGGAACAGCAAGCAUAGUAUUUAGUUA | 0.275 ± 0.018 | 0.00588 ± 0.0024 | 0.00853 ± 0.0027 |
| UCCUGGAUGAGUUGCAUAGUAUUUAGUUA | 0.108 ± 0.013 | 0.00501 ± 0.0019 | 0.00429 ± 0.002 |
| UCCUGCUACAGCUUGGUUAGUAUUUAGUUA | 0.262 ± 0.015 | 0.0061 ± 0.002 | 0.0105 ± 0.0033 |
| UCCUGCUACGCUUGCAUAGUAUUUAGUUA | 0.291 ± 0.025 | 0.0067 ± 0.0024 | 0.0122 ± 0.0033 |
| UCCUGCUACAGACUUGCAUAGUAUUUAGUUA | 0.169 ± 0.018 | 0.00767 ± 0.0021 | 0.00603 ± 0.0024 |
| UCCUGGAUCAGGUUGCAUAGUAUUAAGUUA | 0.144 ± 0.017 | 0.00601 ± 0.0021 | 0.00407 ± 0.0025 |
| UCCUGGAUCAGCUUGCAUAGUAGUUUAGUUA | 0.216 ± 0.02 | 0.00969 ± 0.0027 | 0.0107 ± 0.0033 |
| UCCUGGAUCUAGCUUGCAUAGUAUUUAGUUA | 0.193 ± 0.021 | 0.00722 ± 0.0025 | 0.0755 ± 0.019 |
| UCCUGGAACAGCUUGGCAUAGUAUUUAGUUA | 0.48 ± 0.097 | 0.00632 ± 0.0027 | 0.0094 ± 0.0031 |
| UCCUGGAACAGCUUGCAUAGUAUUAAGUUA | 0.212 ± 0.024 | 0.00457 ± 0.0019 | 0.00549 ± 0.0022 |
| UCCUGGAUCAGCUUGCAUAGUAUAUUAGUUA | 0.273 ± 0.015 | 0.00593 ± 0.0025 | 0.127 ± 0.043 |
| UCCUGCUUCAGCUUGCAUAGUAUUUACUUA | 0.116 ± 0.021 | 0.00294 ± 0.0023 | 0.00411 ± 0.0037 |
| UCCUCCUACAGCUUGCAUAGUAUAAUGUUA | 0.158 ± 0.026 | 0.00294 ± 0.0027 | 0.00388 ± 0.0022 |
| UCCUCCUAUCAGCUUGCAUAGUAUUUAGUUA | 0.322 ± 0.015 | 0.00786 ± 0.0023 | 0.0677 ± 0.018 |
